# Laboratory results reported in PubChem BioAssay (Tox21).
# Records with an inconclusive call do not appear. Activity calls are given as the source filed them. Calls come from the whole dose curve.
# Target: D(2) dopamine receptor (Homo sapiens) (UniProt P14416)
# Assay: Dopamine D2 receptor (DRD2) small molecule agonists, cell-based qHTS assay (AID 1963594); note: nearly all actives have a fitted effect of over 35% in size
# Details: HEK293-DRD2 cAMP HTRF, agonist mode, 30 min; series mostly up to 92.4 µM; activation: at the top concentration
# Source text: National Center for Advancing Translational Sciences [NCATS]
# Division of Preclinical Innovation [DPI]
# U.S. Environmental Protection Agency [EPA]
# National Institutes of Environmental Health Sciences [NIEHS]
# National Toxicology Program [NTP]
# U.S. Food and Drug Administration [FDA]
# DRD2 is the D2 subtype of the dopamine receptor, which is coupled to Gi subtype of G protein-coupled receptor. This G protein-coupled receptor inhibits adenylyl cyclase activity. The DRD2-HEK293 cell line stably expressing D2 dopamine receptor can be used for screening agonists and antagonists of interactions between D2 and its ligands. The Hek293-DRD2 cAMP assay is based on HTRF technology. It measures changes of cAMP accumulation in response to Gi coupled GPCR activation or inhibition.
# Tox21 Assay Protocol Summary:
# DRD2-Hek293 cells were dispensed at 600 cells/3uL/well in 1536-well white plates using a Multidrop Dispenser. After the assay plates were incubated at a 37 C/5% CO2 incubator for 24 h, 1 uL of Ro20-1724 at final concentration of 0.1 mM was transferred to the assay plate by a Flying Reagent Dispenser. Following Ro20-1724 addition, 23 nL of compound dissolved in DMSO, positive controls or DMSO only was added to the assay plates via Wako pintool station. The assay plates were incubated at room temperature for 10 min. Next, 1 uL of NKH477 at 200nM was added into the plates. After the assay plates were incubated at room temperature for an additional 30 min, 2.5 ul/well of cAMP-d2 and 2.5 ul/well of anti-cAMP-cryptate were added respectively into the assay plates using a Flying Reagent Dispenser. The plates were incubated at room temperature for 1 h. The fluorescence intensity in the plates was measured at 340 nm excitation and 665 & 620 nm emission by an Envision plate reader.
# % is set by controls: 0 for no effect and ±100 for the full control effect.
# Sequence of D(2) dopamine receptor (Homo sapiens) (P14416 whole entry, looked up): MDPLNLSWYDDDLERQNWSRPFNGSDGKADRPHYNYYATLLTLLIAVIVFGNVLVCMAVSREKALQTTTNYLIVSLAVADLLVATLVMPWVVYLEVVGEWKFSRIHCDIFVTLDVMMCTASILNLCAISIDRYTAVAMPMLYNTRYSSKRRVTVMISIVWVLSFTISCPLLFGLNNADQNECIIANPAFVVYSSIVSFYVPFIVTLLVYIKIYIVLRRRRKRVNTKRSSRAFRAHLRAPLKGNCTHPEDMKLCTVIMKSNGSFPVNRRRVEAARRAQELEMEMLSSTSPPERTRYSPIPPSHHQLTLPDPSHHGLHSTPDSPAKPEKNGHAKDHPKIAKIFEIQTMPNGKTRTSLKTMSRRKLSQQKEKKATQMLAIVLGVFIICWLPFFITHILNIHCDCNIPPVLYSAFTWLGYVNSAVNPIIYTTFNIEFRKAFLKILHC
row,SMILES,activation
1,O=C(c1ccccc1)C1CCC1,-5.08% (inactive)
2,Clc1ccc(C(Cn2ccnc2)OCc2ccc(Sc3ccccc3)cc2)c(Cl)c1 (stereo not given),-5.65% [at 42.5 µM] (inactive)
3,CCCCCCCCCCCCCCCCCCNC(=O)OC1CCN(C(=O)OC[C@H](COC(=O)N(Cc2cccc[n+]2CC)C(=O)c2ccccc2OC)OC)CC1,-10.9% [at 42.5 µM] (inactive)
4,CCN(CC)CCOC(=O)C(c1ccccc1)C1CCCCC1 (stereo not given),-22.4% [at 42.5 µM] (inactive)
5,CC(S)C(C)S (stereo not given),-6.24% (inactive)
6,CN1[C@@H]2CC[C@@H]1CC(OC(=O)C(CO)c1ccccc1)C2 (stereo not given in full),1.31% [at 42.5 µM] (inactive)
7,CNCC[C@@H](Oc1ccccc1C)c1ccccc1,-6.57% [at 42.5 µM] (inactive)
8,Cc1cc(Cl)c(C)cc1Cl,1.03% (inactive)
9,O=C(O)Cc1ccc(Cl)cc1Cl,3.27% (inactive)
10,C[Si](Cl)(c1ccccc1)c1ccccc1,-6.21% (inactive)
11,CCOc1ccc(O)cc1,0.804% (inactive)
12,O=C1N=C(O)CN1/N=C/c1ccc(-c2ccc([N+](=O)[O-])cc2)o1,28.1% [at 42.5 µM] (inactive)
13,N/C(=N\N=C\c1ccc(Cl)cc1)N/N=C/c1ccc(Cl)cc1,-11.6% [at 42.5 µM] (inactive)
14,O=C1c2ccccc2C(=O)c2c(O)c(O)cc(O)c21,13.5% (inactive)
15,CCCNC(C)C(=O)Nc1c(C)csc1C(=O)OC (stereo not given),-1.49% [at 42.5 µM] (inactive)
16,O=C(Nc1ccc(S(=O)(=O)N2CCOCC2)cc1)c1cc(Cl)ccc1NS(=O)(=O)c1ccc(Cl)s1,-5.4% [at 42.5 µM] (inactive)
17,CCCCCCCCCCCCCOC(=O)CCSCCC(=O)OCCCCCCCCCCCCC,5.42% [at 19 µM] (inactive)
18,CN[C@@H]1[C@@H](O)[C@@H](O[C@@H]2[C@H](O)[C@H](O[C@H]3OC(CN)=CC[C@H]3N)[C@@H](N)C[C@H]2N)OCC1(C)O (stereo not given in full),9.2% [at 42.5 µM] (inactive)
19,Cc1cc(O)c2ccccc2c1O,-11.5% [at 42.5 µM] (inactive)
20,CCCCCCCC/C=C\CCCCCCCC(=O)OCC,5.92% (inactive)

row,SMILES,activation
1,C=CCOCC(O)CS(=O)(=O)O (stereo not given),0.0946% (inactive)
2,CCCOC(=O)CCCCC(=O)OCCC,-7.14% (inactive)
3,OCCN1CCN(CCCN2c3ccccc3Sc3ccc(Cl)cc32)CC1,-7.26% [at 42.5 µM] (inactive)
4,C[C@H](CCC(=O)O)[C@H]1CC[C@H]2[C@@H]3C(=O)C[C@@H]4CC(=O)CC[C@]4(C)[C@H]3CC(=O)[C@]12C,-4.65% [at 42.5 µM] (inactive)
5,CCOC(=O)OC(C)OC(=O)[C@@H]1N2C(=O)[C@@H](NC(=O)[C@H](N)c3ccccc3)[C@H]2SC1(C)C (stereo not given in full),4.15% [at 42.5 µM] (inactive)
6,COc1cc(C(=O)OCCCN2CCCN(CCCOC(=O)c3cc(OC)c(OC)c(OC)c3)CC2)cc(OC)c1OC,-13% [at 42.5 µM] (inactive)
7,O=C(O)c1ccc2cc(C(=O)O)ccc2c1,-1.53% (inactive)
8,NC(Cc1c[nH]c2ccccc12)C(=O)O (stereo not given),-1.53% [at 42.5 µM] (inactive)
9,O=C(OCC(COC(=O)c1cccnc1)(COC(=O)c1cccnc1)COC(=O)c1cccnc1)c1cccnc1,-6.64% [at 42.5 µM] (inactive)
10,CC(C)N1C(=O)c2ccccc2C1=O,0.304% (inactive)
11,CC(=O)OC(OC(C)=O)c1ccc([N+](=O)[O-])o1,2.67% (inactive)
12,CCCC(C)CC (stereo not given),-0.291% (inactive)
13,Cc1ccccc1N=C(N)Nc1ccccc1C,-4.39% (inactive)
14,N#Cc1ccccc1O,0.501% (inactive)
15,CC(C)CCC(=O)CCC(C)C,9.44% (inactive)
16,C=CC(=O)[O-].C=CC(=O)[O-].[Zn+2],0.484% (inactive)
17,CCCCCCCCCCCCCCCC(=O)OC/C=C(C)/C=C/C=C(C)/C=C/C1=C(C)CCCC1(C)C,2.96% (inactive)
18,CC(=O)N1CCN(c2ccc(OC[C@H]3CO[C@](Cn4ccnc4)(c4ccc(Cl)cc4Cl)O3)cc2)CC1,-14.9% (inactive)
19,CCCCCCCCCCCCSCCOCCO,-10.6% [at 42.5 µM] (inactive)
20,C[C@H]1[C@H](NC(=O)/C(=N/OC(C)(C)C(=O)O)c2csc(N)n2)C(=O)N1S(=O)(=O)O (stereo in doubt),-8.86% [at 42.5 µM] (inactive)
